# Only some compounds are listed: those with a hit (about 3.2% of all), similar ones and a draw of the others.
# LmPK inhibitor: qHTS Assay for Inhibitors of Leishmania Mexicana Pyruvate Kinase (LmPK); Q27686; purified LmPK, Kinase-Glo ATP luminescence, 1 h; Potency, µM (highest dose often 57.5 µM), for the others: top-dose activity change, negative = inhibition, hits mostly inhibitors; 0.37% of 290,000 active; AID 1721, 2009
# Target sequence (Q27686 whole entry, looked up): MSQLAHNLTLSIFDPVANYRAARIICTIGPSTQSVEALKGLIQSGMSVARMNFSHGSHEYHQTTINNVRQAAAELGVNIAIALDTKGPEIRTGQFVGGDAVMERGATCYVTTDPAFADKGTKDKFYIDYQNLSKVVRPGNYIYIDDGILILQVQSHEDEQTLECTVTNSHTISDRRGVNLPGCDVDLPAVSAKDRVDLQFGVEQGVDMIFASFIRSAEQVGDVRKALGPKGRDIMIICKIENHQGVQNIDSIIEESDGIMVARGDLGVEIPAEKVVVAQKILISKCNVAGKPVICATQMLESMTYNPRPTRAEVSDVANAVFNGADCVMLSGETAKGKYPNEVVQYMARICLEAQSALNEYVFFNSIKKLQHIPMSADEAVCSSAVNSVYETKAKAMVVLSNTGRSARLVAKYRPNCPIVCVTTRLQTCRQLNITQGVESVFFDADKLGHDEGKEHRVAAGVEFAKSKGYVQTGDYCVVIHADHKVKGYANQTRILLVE
#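 Kinase-Glo luminescence read after 1 h RT reaction of 0.1 nM LmPK with 0.5 mM PEP and 0.1 mM ADP. Activity scaled between uninhibited and enzyme-free controls.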
# RE007 growth inh: qHTS Assay for Inhibitors of the HIV-1 protein Vpr; S. pombe RE007 Vpr strain, BacTiter-Glo ATP luminescence, 24 h; Potency, µM (highest dose often 92.2 µM), for inactives: at the highest dose activity change, negative = less growth, most hits filed as inhibitors; 0.21% of 360,000 active; AID 651644, 2012; active = well fitted falling curve with a large enough effect; inconclusive = small, poorly fitted or top-dose-only effect; inactive = no such curve, though single readings can be large or run the other way; note: nearly all actives have a fitted effect of over 50% in size
#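 Fission yeast strain RE007, carrying one chromosomally integrated HIV-1 vpr copy, was seeded at OD 0.01 in PMG+AL medium with 23 nL pinned compound. After 24 h at 30 °C and 99% humidity, viability was read by BacTiter-Glo luminescence.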
# Sm TGR inh: qHTS Assay for the Inhibitors of Schistosoma Mansoni Peroxiredoxins; purified TGR, DTNB reduction, TNB absorbance 405 nm; Schistosoma mansoni thioredoxin glutathione reductase (TGR), Q962Y6; Potency, µM (titrated, usually from 114 µM), without a hit: top-dose activity change, negative = inhibition, usual class: inhibitors; 3% of 360,000 active; note: nearly all actives have a fitted effect of over 60% in size
#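 First, TGR (20 nM dispensed) and NADPH were mixed with compound. Second, a 15 min room-temperature incubation followed. Third, further NADPH and then DTNB were added to start the reaction. Finally, TNB absorbance was monitored kinetically.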
# TbPYK inhibitor: qHTS of Trypanosoma Brucei Inhibitors; Potency, µM (highest dose often 76.8 µM), inactives show at the top dose activity, negative = inhibition, actives largely listed as inhibitors; 0.12% of 410,000 active; TbPYK enzyme, Kinase-Glo Plus ATP luminescence, 45 min; pyruvate kinase (Trypanosoma brucei), Q57TT1; note: nearly all actives have a fitted effect of over 50% in size
#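 Luminescent Kinase-Glo Plus end-point after 45 min room-temperature reaction of T. brucei pyruvate kinase started with 130 uM ADP (final). Buffer TEA 50 mM pH 7.2 with KCl, MgCl2, BSA, Tween-20; titration-based qHTS with fitted concentration-effect curves.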
# AMA1-RON2 inh: qHTS for Inhibitors of AMA1-RON; Towards Development of Antimalarial Drug Lead: Primary Screen. AID 720542, 2013. AlphaScreen AMA1-biotinylated RON2 peptide binding. Potency, µM (titrated, usually from 58.2 µM), without a hit: top-dose activity change, negative = inhibition, actives largely listed as inhibitors. 0.2% of 360,000 active. Plasmodium falciparum AMA1 (3D7) - RON2 peptide interaction;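 note: 0% = vehicle wells and -100% = peptide control; nearly all actives have a fitted effect of over 45% in size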
#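 AMA1 (3D7) with his tag at 25 nM final met compounds first, then biotinylated RON2 peptide at 25 nM; detection used donor plus acceptor beads, 10 µg/mL apiece, read by AlphaScreen after 30 min at room temperature.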
# An asterisk follows results filed as active; ? = inconclusive; . = no result shown; [ ] = dose if it differs, or a comment. Unless noted, calls come from the whole dose curve; as a rule, active = well fitted curve in the direction sought with a large enough effect; inconclusive = small, poorly fitted or top-dose-only effect, or another doubt; inactive = no such curve, though single readings can be large; an effect the other way counts as inactive or inconclusive. Unless noted, % is set by controls: 0 for no effect and ±100 for the full control effect; potency is the fitted concentration of half-maximal effect.
SMILES,LmPK inhibitor,RE007 growth inh,Sm TGR inh,TbPYK inhibitor,AMA1-RON2 inh
CCCn1c(-c2ccc(F)cc2)n[nH]c1=S,?,5.1%,-2.3%,?,10.6%
COc1c(C)cccc1C(=O)Nc1ccc(Cl)c(-c2nc3cc(C)ccc3o2)c1,.,.,3.2%,0.0%,.
COc1ccc(-c2cc(=S)ss2)cc1,.,.,.,3.0%,.
CCN=C(N/N=C/c1ccc([N+](=O)[O-])cc1)SC,12.4%,-15.1%,44.7µM*,?,-27.4%
O=C(NN1C(=O)c2ccccc2NC1c1ccc([N+](=O)[O-])o1)c1ccc(Br)cc1 (stereo not drawn),1.0%,2.6%,?,-0.1%,-0.5%
CCOc1ccc(N2C(=O)CC(Sc3nnnn3-c3ccccc3)C2=O)cc1 (stereo not drawn),8.0%,31.6µM*,10µM*,-28.4%,-3.7%
O=C(C1=C[C@H](c2ccc(C(F)(F)F)cc2)C[C@H](OCCCCO)O1)N1CCN(Cc2ccccc2)CC1,6.8%,3.8%,35.5µM*,-18.3%,-9.1%
O=C1C(=O)N(C2CCN(S(=O)(=O)c3ccccc3)CC2)CCN1Cc1ccccc1,.,.,3.6%,-1.4%,.
CCOc1ccc(C2C=C(c3ccccc3)Nc3ncnn32)cc1 (stereo not drawn),-2.3%,.,79.4µM*,.,.
COc1ccc(CCn2c(-c3ccc(Cl)cc3)n[nH]c2=S)cc1OC,1.4%,43.0%,7.6%,?,13.2%
COc1ccc(CC(=O)n2[nH]c(=O)cc(C)c2=O)cc1OC,-1.6%,-7.1%,22.4µM*,?,7.1%
COc1ccc(/C=C/C(=O)c2ccccn2)cc1,8.91µM*,?,?,?,-7.1%
COc1ccc(-c2cc(OC(=O)c3cccc(C)c3)c3c(C)oc(C)c3c(=O)c2)cc1,.,.,12.6µM*,-5.8%,.
N/C(=N\OC(=O)c1ccc(Cl)cc1)c1ccccn1,5.01µM*,?,7.3%,?,39.0%
CC(C)Cn1c(-c2csc3ccccc23)n[nH]c1=S,14.1µM*,10.9%,-17.1%,?,24.1%
Cc1cc(C)c(NC(=O)C2CCN(C(=O)N3CCOc4ccccc43)CC2)c(C)c1,.,.,8.0%,0.8%,.
COc1cc(OC)cc(-c2nc3n(n2)C(c2ccccc2F)C(C(=O)Nc2cccnc2)=C(C)N3)c1 (stereo not drawn),.,.,4.8%,0.3%,.
CCOC(=O)/C=C/S(=O)(=O)c1ccc(NC(C)=O)cc1,-0.6%,?,0.316µM*,4.6%,-10.5%
CC(=O)N1CCc2c(sc3c2c(=O)n(-c2ccccc2)c(=O)n3CC(=O)c2ccc(Cl)cc2)C1,.,.,-3.4%,3.9%,.
Cc1cccc(C(=O)OCC(=O)NC(=O)c2ccccc2)c1O,.,-1.0%,50.1µM*,-0.9%,-2.3%
CCOC(=O)/C(=C\c1cccnc1)C(=O)c1cc(C(C)=O)c(Nc2ccccc2)s1,1.1%,29.4%,20µM*,?,1.7%
Cc1ccc(C)c(Cn2c(=O)n(CCCC(=O)NCc3ccc4c(c3)OCO4)c(=O)c3sccc32)c1,.,.,-1.4%,-2.3%,.
O=C1CC(c2ccccc2)Sc2ccccc2N1Cc1ccc(F)cc1 (stereo not drawn),.,.,6.0%,-0.9%,.
Nc1c(C(=O)NCc2ccco2)c2nc3ccccc3nc2n1CCN1CCOCC1,13.2%,-0.2%,25.1µM*,-12.1%,49.7%
COc1ccc(CCNC(=O)CCCCn2c(=O)c3ccccc3n(CC(=O)Nc3ccc(C)cc3C)c2=O)cc1OC,.,.,8.0%,0.2%,.
SMILES,LmPK inhibitor,RE007 growth inh,Sm TGR inh,TbPYK inhibitor,AMA1-RON2 inh
COCCNC(=O)Cn1c(=O)n(-c2ccc(C)c(C)c2)c(=O)c2c3c(sc21)CCCCC3,.,.,0.5%,-4.3%,.
O=C(CCl)Nc1cccc(Oc2ccccc2)c1,1.5%,54.1%,11.2µM*,-1.5%,3.9%
NCCSC1CC(=O)N(Cc2ccc(F)cc2)C1=O (stereo not drawn),-1.7%,-19.5%,7.94µM*,-15.6%,-7.8%
O=c1c(N2CCN(c3cccc(Cl)c3)CC2)csc2ccccc12,.,.,1.5%,1.1%,.
CCCOC1CCCN(C(=O)CCCn2nnnc2CN2CCOCC2)C1 (stereo not drawn),-5.2%,-10.0%,-16.7%,-4.8%,-5.0%
COc1ccccc1N1CCN(C(=O)c2ccc3c(c2)N(Cc2ccccc2)C(=O)c2ccccc2S3(=O)=O)CC1,.,.,3.6%,2.8%,.
Cc1cccc(NC(=O)CSc2ccc(-c3ccco3)nn2)c1,0.2%,-17.8%,20µM*,-0.3%,-15.0%
COc1ccc(Cn2c(-c3ccc(OC)cc3)n[nH]c2=S)cc1,?,13.5%,-5.8%,?,91.9%
C[C@@H]1CN=C2N(CCNC(=O)CCC3CCCCC3)[C@H](Cc3ccc(O)cc3)CN21,-2.8%,-22.8%,5.01µM*,?,-2.2%
COc1cccc(C2=CC(c3ccccc3)n3ncnc3N2)c1 (stereo not drawn),0.2%,.,14.1µM*,.,.
COC(=O)C[C@H]1c2ccccc2C2=C(C[C@@H](C)[C@H]3C(=O)N(c4ccccc4)C(=O)[C@@H]23)N1C(=O)OC,1.2%[11.5 µM],.,.,.,.
Cc1ccc(NC(=O)CN2C(=O)C(c3ccccc3)=NC2(C)C)cc1C,.,.,-0.9%,-6.0%,.
Cc1cc(C)c(S(=O)(=O)/N=C2\C=C(Nc3ccc(C(=O)O)cc3)C(=O)c3ccccc32)c(C)c1,-7.2%,-16.7%,?,?,?
O=C(O)c1ccccc1SSc1ccccc1C(=O)O,17.0%,-5.1%,-1.9%,-22.3%,0.9%
COc1ccc(N=c2cc(-c3ccc(OC)cc3)oc3ccccc23)cc1,1.0%,-10.9%,-3.7%,-3.6%,12.6µM*
CCOC(=O)C1CCN(Cc2ccccn2)CC1,0.1%,.,-8.6%,.,.
CCc1ccc(NC(=O)CN2C(=O)C(c3ccc(C)cc3)=NC23CCCCC3)cc1,.,.,2.1%,-3.8%,.
Cc1cccc(N2C(=O)CC(N3CCC(c4nc5ccccc5[nH]4)CC3)C2=O)c1 (stereo not drawn),-9.5%,28.2µM*,35.5µM*,-0.3%,18.6%
CCOc1ccc(N2C(=O)CC(NCc3ccc(S(N)(=O)=O)cc3)C2=O)cc1 (stereo not drawn),5.6%,1.7%,3.8%,-16.7%,-10.1%
Cc1ccc(NC(=O)COC(=O)/C=C/c2ccco2)cc1S(=O)(=O)N(C)C,5.0%,.,25.1µM*,-11.6%,-15.1%
CCOc1ccccc1CNc1nc2nc(C)c(CC(=O)OC)c(=O)n2[nH]1,.,.,-0.2%,4.3%,.
CC(=O)N1CC=C2C(C#N)=C(N)C(C#N)(C#N)C(C)C2C1 (stereo not drawn),7.1%,11.8%,?,1.2%,0.2%

# Assay outcomes: PubChem, National Center for Advancing Translational Sciences (NCATS)
